Sfp inh: inhibitors of Bacillus subtilis Sfp phosphopantetheinyl transferase; Potency, µM, hits mostly inhibitors; Q9F4F7; 310,000 tested, 3.5% active; Biochemical Sfp PPTase activity, qHTS;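 further: the enzyme is Sfp with the accession as filed and its product quenches rhodamine fluorescence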
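Step 1, compound plus 15 nM Sfp-PPTase, 15 min, room temperature. Step 2, add rhodamine-CoA (5 uM) and BHQ-2-YbbR (12.5 uM). Step 3, read 525/598 nm fluorescence at 0 and 30 min.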
Giardia kill: kills Giardia lamblia. Giardia lamblia trophozoite viability. activity change, % at 7.66 µM, hits read low. 340,000 tested, 0.15% active. AID 540267; in the data active means activity change below about -80%; inconclusive means between about -30% and that limit;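 further: parasites exposed to compound for two days anaerobically before the ATP read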
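Trophozoite viability was measured as ATP-dependent luminescence, read 15-30 min after reagent addition. Before that, parasites at 100 cells/well were exposed to compounds for 48 h, anaerobically, at 37 deg C.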
FBPA coupling cs: inhibits coupling enzyme system, counter-screen for aldolase hits; 290,000 tested, 0.67% active; activity change, negative = inhibition, % at 58.2 µM, hits read low; coupling enzyme system counterscreen, AmpLite Red fluorescence; in the data active means activity change below about -30%
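Final compound at 57.5 uM, incubated 10 min at RT with coupling enzyme reagent (glyceraldehyde-3-phosphate), then 20 min with substrate and AmpLite Red detection. Fluorescence read at 525/598 nm; tests interference with the coupling assay, not aldolase inhibition.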
ELG1 DNA repair: inhibitors of ELG1-dependent DNA repair in HEK293T cells. HEK293T ELG1-luciferase reporter, luminescence, 16 h; DNA damage induced by 5-fluorouridine. Potency, µM (series often up to 46.1 µM), hits mostly inhibitors. 330,000 tested, 2.3% active; further: nearly all actives have a fitted effect of over 55% in size
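Luminescence from the luciferase reporter, measured 30 min after ONE-Glo reagent at room temperature, was the read-out. Beforehand, 2,000 cells per well were exposed for 16 hr at 37 °C to 5-fluorouridine together with compound or vehicle.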
Each line names hits and unclear results; the compound was inactive in the other large screens. A selection: hits, their analogues and other compounds. The true share with any hit is near 5.5%. Unless noted, the call rests on the fitted dose curve; in most records, active means well fitted curve in the direction sought with a large enough effect; inconclusive means small, poorly fitted or top-dose-only effect, or another doubt; inactive means no such curve, though single readings can be large; an effect the other way counts as inactive or inconclusive.

CN(CC1CCCO1)S(=O)(=O)c1ccc(C(=O)Nc2ccc3c(c2)OCO3)cc1 (stereo not given)	ELG1 DNA repair 11.6µM
Cc1ccc(C(C)C)c(OCC(=O)Nc2cccc(S(=O)(=O)NC3=NCCCCC3)c2)c1	ELG1 DNA repair 23µM (no result: FBPA coupling cs)
CCCCn1c(=N)n(CC(=O)c2ccco2)c2ccccc21	ELG1 DNA repair inconclusive
Cc1ccc(S(=O)(=O)N2CCC(NC(=O)C3CCCCC3)CC2)cc1	ELG1 DNA repair inconclusive
CCOC(=O)C1CCCN(C(=O)Cn2sc3nc(C)cc(C)c3c2=O)C1 (stereo not given)	Sfp inh 1.8µM
CCOC(=O)c1c(C)n(-c2ccc(C)cc2)c2ccc(OCC(O)CNCC3CCCO3)cc12 (stereo not given)	Sfp inh 45µM
O=C(O)c1ccccc1C(=O)Nc1ccccc1	none
Cn1c(SCC(=O)c2ccccc2F)nnc1C1CC1	Sfp inh 50.1µM, ELG1 DNA repair inconclusive
COc1ccc(C(=O)C(OC(=O)CNC(=O)c2ccco2)c2ccccc2)cc1 (stereo not given)	Sfp inh 79µM (no result: FBPA coupling cs)
COc1ccc(N2CCOCC2)c(NC(=O)c2ccc(Br)o2)c1	ELG1 DNA repair 16µM (no result: FBPA coupling cs)
COc1cc(C(Nc2ccccn2)c2ccc3ccc(C)nc3c2O)cc(OC)c1O (stereo not given)	Sfp inh 18µM, ELG1 DNA repair inconclusive
CC12CCC(/C(=N/O)C1=O)C2(C)C (stereo not given)	none (no result: ELG1 DNA repair)
COC(=O)[C@@H](NC(=O)N1CCN(C(=O)C2COc3ccccc3O2)CC1)C(C)C (stereo not given in full)	none
COc1ccc(Cn2nnnc2C(c2ccccc2)N2CCN(C3CCCC3)CC2)cc1 (stereo not given)	none
CC1=C(C#N)C(=O)N(C2CCS(=O)(=O)C2)C(=O)/C1=C\c1ccc(C)o1 (stereo not given)	Sfp inh 13µM (no result: Giardia kill)
CC1(C)CC(=O)C(=Cc2cn(-c3ccccc3)nc2-c2ccccc2)C(=O)C1	none (no result: Sfp inh, FBPA coupling cs, ELG1 DNA repair)
COc1ccccc1NC(=O)C1=C(C)NC(SCC(=O)c2ccc(C)cc2)=C(C#N)C1c1ccco1 (stereo not given)	Sfp inh 45µM, ELG1 DNA repair 16µM (no result: Giardia kill)
Cc1ccccc1-c1nc2ccccc2c(=O)n1/N=C/c1ccccc1[N+](=O)[O-]	Sfp inh 0.4µM, ELG1 DNA repair inconclusive
CC(=O)NC1CCCN(O)C(=O)/C=C(\C)CCOC(=O)C(NC(C)=O)CCCN(O)C(=O)/C=C(\C)CCOC(=O)C(NC(C)=O)CCCN(O)C(=O)/C=C(\C)CCOC1=O (stereo not given)	Sfp inh 56µM
Cc1c(C(=O)N2CCCCCC2)c(S(=O)(=O)NCc2ccccc2Cl)c(C)n1C	none
COc1cccc(-c2ccc3ncnc(NCc4cccc(C)c4)c3c2)c1	ELG1 DNA repair 16µM (no result: Sfp inh, FBPA coupling cs)
NC(=O)c1ccc(CN2CCc3ccccc3C2)cc1	none
O=c1c(/C=N\NS(=O)(=O)c2ccccc2)coc2ccc(Cl)cc12	ELG1 DNA repair 15µM
O=C(Nc1nnc(COc2ccc(Cl)cc2)s1)C1CCCO1 (stereo not given)	Sfp inh 13µM
Cc1ccccc1C(=O)N1CCN(c2ccc(NC(=O)c3cccnc3)cc2)CC1	ELG1 DNA repair inconclusive
CCN(CC)CCCN1C=C2C(=O)C(C)(OC(=O)CCC(=O)OC)C(=O)C=C2C=C1C1CC1 (stereo not given)	Sfp inh inconclusive, FBPA coupling cs -39 (no result: ELG1 DNA repair)
CCOc1ccc(S(=O)(=O)Nc2ccc(C(=O)N3CCCC3)cc2)cc1C(N)=O	none (no result: FBPA coupling cs)
COCc1cc(C)nc2sc(C(=O)N3CCN(c4ccccc4)CC3)c(N)c12	ELG1 DNA repair inconclusive
OCCN(CCO)c1nc(N2CCCCC2)c2nc(N(CCO)CCO)nc(N3CCCCC3)c2n1	ELG1 DNA repair 0.461µM
NC(=S)NCCC[C@H](N)C(=O)O	Sfp inh 56µM (no result: Giardia kill, FBPA coupling cs, ELG1 DNA repair)
O=C(CSc1nc2nc3c(cc2c(=O)n1-c1ccccc1)CCCC3)Nc1cccc2ccccc12	ELG1 DNA repair inconclusive
Cn1c(=O)c2c([nH]c(=S)n2Cc2ccc(Cl)cc2)n(C)c1=O	Sfp inh 20µM
CCc1nc2ccc(C(=O)N3CCN(c4ccccc4F)CC3)cc2nc1CC	ELG1 DNA repair inconclusive (no result: FBPA coupling cs)
CCc1ccccc1N1CC23C=CC(O2)C(C(=O)OCC(C)C)C3C1=O (stereo not given)	none
O=C(/C=C/c1ccc2c(c1)OCO2)Nc1nc(-c2ccccc2)cs1	ELG1 DNA repair 18µM
Cc1ccc2c(c1)-c1c(ssc1=S)C(C)(C)N2C(=O)c1ccco1	Sfp inh 20µM, ELG1 DNA repair inconclusive
C=C(C)CN(CC)c1nc(N)c(C#N)c(CC#N)c1C#N	none
Cc1nn(-c2ccccn2)c2c1-c1nc(N3CCOCC3)ncc1CC2	Sfp inh 45µM, FBPA coupling cs -39, ELG1 DNA repair inconclusive
Cc1ccccc1N1C(S)=C(C#N)C(=O)NC1c1cccs1 (stereo not given)	none
Cc1sc(NC(=O)/C=C/c2ccc3c(c2)OCO3)nc1-c1ccccc1	ELG1 DNA repair 8.2µM
COCCn1c(SCC(=O)N2CCCCCC2)nc2c([nH]c3ccccc32)c1=O	none (no result: FBPA coupling cs)
Cc1cc(C)c2[nH]c(=O)c(CN(Cc3ccco3)C(=S)NCC3CCCO3)cc2c1 (stereo not given)	ELG1 DNA repair inconclusive
CCOc1cc(/C=C(\C#N)C(=O)Nc2cccc(C(=O)O)c2)cc(Br)c1OC(=O)c1ccc(OC)cc1	Sfp inh 79.4µM, ELG1 DNA repair inconclusive
CC(C)(C)OC(=O)NCCc1nnc(SCC(=O)c2ccc(Cl)cc2)o1	ELG1 DNA repair inconclusive
CC(C)(C)OC(=O)C[C@@H]1C/C=C\C[C@H](CC(=O)N(CCO)Cc2ccccc2)C(=O)NC[C@@H](c2ccccc2)OC1=O	none (no result: Sfp inh, FBPA coupling cs)
O=C1CC(Sc2nnc(-c3ccccc3)o2)C(=O)N1c1ccccc1 (stereo not given)	Sfp inh 22.4µM, ELG1 DNA repair inconclusive
CC(C)(C)NC(=O)CSc1nc2ccc(NC(=O)CSc3nnc(N)s3)cc2s1	ELG1 DNA repair 16µM
COc1ccc(C2CC(C(F)(F)F)n3nc(C(=O)Nc4ccc5c(c4)OCO5)cc3N2)cc1 (stereo not given)	ELG1 DNA repair 23µM
O=c1cnc2cnc(N3CCOCC3)nc2n1CCc1ccccc1	none (no result: Giardia kill, ELG1 DNA repair)
CC(C)n1ncc2c(C(=O)Nc3ccc(S(C)(=O)=O)cc3)cc(C3CC3)nc21	ELG1 DNA repair inconclusive (no result: Sfp inh, FBPA coupling cs)
CCNC(=S)N(CCCN(C)C)Cc1cc2cc3c(cc2[nH]c1=O)OCCO3	none
O=C(N[C@@H](Cc1ccccc1)C(=O)N1CCN(S(=O)(=O)c2ccc(F)cc2)CC1)c1ccco1	none (no result: Sfp inh, FBPA coupling cs)
CC1CCc2c(sc3nc(CN4CCOCC4)nc(Sc4ccccc4)c23)C1 (stereo not given)	none
N#Cc1sc2nc(-c3cccs3)cc(-c3ccccc3)c2c1N	Sfp inh 45µM, ELG1 DNA repair inconclusive
O=C(CSc1nnc(-c2ccco2)c(-c2ccco2)n1)Nc1ccccc1	Sfp inh 8.9µM, FBPA coupling cs -30
CC1=C(CC(=O)c2ccccc2)C(=O)c2ccccc2C1=O	FBPA coupling cs -36, ELG1 DNA repair inconclusive
Cc1ccn2c(C(=O)N/N=C\c3cccs3)c(C)nc2c1	none
CCCCCCCCCCCCCCCCCCO	none (no result: Giardia kill, ELG1 DNA repair)
CCOC(=S)SCC(=O)N1CCc2ccccc2C1C1C(=O)CCCC1=O (stereo not given)	Sfp inh 56µM
Cc1cccc(NC(=O)CN2CCSc3ccccc32)c1	none
O=C1C=C(Nc2ccc(O)cc2)C(=O)c2ccccc21	ELG1 DNA repair inconclusive

Source: PubChem BioAssay (National Center for Advancing Translational Sciences (NCATS))
